Results reported in the supplement of paper PMC3334620.
The full ranking holds about 33,000 sequences; the median of “E-score (-0.5 to 0.5)” is about -0.056, and the highest 2% start at about 0.38. The sample as a whole holds a higher share of the highest values than the screen did.

Biological target: Stb4 (UniProt P50104)
Experiment: PBM E-score (8-mer binding enrichment) (E-score (-0.5 to 0.5)); higher = stronger / more preferred TF binding
Details: protein concentration: 200 nM; construct: GST-DNA-binding domain
Procedure: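 Universal 'all 10-mer' protein binding microarrays (Agilent AMADID 015681) probed with GST-tagged S. cerevisiae TFs (full-length or DBD) made by in vitro transcription/translation (PURExpress), about 100-200 nM. Bound TF was detected with fluorescent anti-GST. Each ungapped 8-mer (which stands for itself and its reverse complement) is scored by the PBM enrichment score (E-score), a modified Wilcoxon-Mann-Whitney statistic from -0.5 to +0.5, computed with the Universal PBM Analysis Suite. Scale: above 0.35 generally sequence-specific binding.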

Chain of UniProt P50104 (P50104 whole entry): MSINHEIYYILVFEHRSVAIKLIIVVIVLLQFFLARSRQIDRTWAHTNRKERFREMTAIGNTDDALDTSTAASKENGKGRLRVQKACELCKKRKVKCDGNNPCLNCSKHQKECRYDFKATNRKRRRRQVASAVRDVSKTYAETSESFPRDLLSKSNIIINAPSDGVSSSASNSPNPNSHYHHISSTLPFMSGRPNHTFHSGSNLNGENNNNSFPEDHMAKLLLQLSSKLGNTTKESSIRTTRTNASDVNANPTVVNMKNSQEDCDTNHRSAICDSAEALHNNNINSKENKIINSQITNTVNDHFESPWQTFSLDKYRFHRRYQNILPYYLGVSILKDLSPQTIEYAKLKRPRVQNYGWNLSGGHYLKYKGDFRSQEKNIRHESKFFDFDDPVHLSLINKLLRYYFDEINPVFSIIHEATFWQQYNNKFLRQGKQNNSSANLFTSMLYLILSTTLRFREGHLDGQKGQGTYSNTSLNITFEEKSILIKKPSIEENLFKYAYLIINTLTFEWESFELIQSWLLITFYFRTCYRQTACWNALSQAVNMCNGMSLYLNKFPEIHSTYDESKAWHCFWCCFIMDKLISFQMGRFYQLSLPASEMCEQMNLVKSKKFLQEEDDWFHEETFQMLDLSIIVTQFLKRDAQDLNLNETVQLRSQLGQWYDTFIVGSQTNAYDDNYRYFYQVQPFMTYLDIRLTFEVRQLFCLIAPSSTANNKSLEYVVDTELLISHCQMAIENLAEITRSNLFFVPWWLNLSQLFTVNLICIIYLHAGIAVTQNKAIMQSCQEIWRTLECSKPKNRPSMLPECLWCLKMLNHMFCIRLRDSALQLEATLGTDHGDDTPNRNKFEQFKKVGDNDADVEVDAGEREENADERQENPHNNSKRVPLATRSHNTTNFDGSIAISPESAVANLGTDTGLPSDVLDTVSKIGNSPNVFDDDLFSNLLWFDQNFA

Sequence | PBM E-score
CATCGGAG | 0.204
GCCGAAAA | 0.438
GTCTAGAC | -0.342
ACCGAGCG | 0.38
CGTAAACA | 0.055
TGTCGGAA | 0.416
ATTCCCGC | 0.295
CAAGCGAA | -0.201
ACGAAGGC | -0.0627
AGTTCCGG | 0.419
CTAGGAAC | -0.00703
ACCCGAGG | 0.427
ACCATCCG | 0.406
ACTGTCTG | -0.0825
TCAGAGGA | -0.183
ACTATCCT | -0.0638
GTAAGCAC | -0.144
TCCGAGCA | 0.458
CTCCGATA | 0.275
TGGATCAA | -0.243
CGGGTAAG | 0.336
AACTCGTG | 0.0628
CCATAAGG | -0.314
CGCCGGAG | 0.168
CTCGCGAG | -0.0385

Sequence | PBM E-score
GTGAAAGA | 0.0652
GTACGGGA | 0.222
GAACGGAA | 0.346
CAGGCGAG | -0.294
GGGTCCGA | 0.344
CACGAAGA | -0.255
AAACTCGC | -0.0551
GCGAACAA | -0.0836
ACAGATCG | -0.0736
CCCGCTTA | 0.0362
ACTGAAAT | -0.18
CGAGGATA | 0.0376
AGTGATTG | -0.0135
ATAGGATA | -0.00309
CGGTAAAA | 0.346
GCTCCCAA | -0.272
GCTGGGAC | -0.117
CAGATCCG | 0.416
ATCGGATG | 0.451
AGTCCCGC | 0.15
AGAGGGCA | -0.289
ATGGGACA | -0.0554
CGGGAAGC | 0.299
AGACGGGA | 0.174
GTTCCGTA | 0.314

Sequence | PBM E-score
GATTCGTA | 0.0772
ACTAGCAG | -0.298
CGCAGGAA | -0.0189
TCGGCAGA | 0.41
CTCTCGAC | -0.293
GGATCGGA | 0.402
CTCAAGGC | 0.065
CACCCGAA | 0.436
ATTTAAAT | -0.101
GCGGATAC | 0.367
AAATTCGT | 0.117
CCGGGATA | 0.292
GCACCCCA | -0.0865
AAATTCCA | -0.0536
AGCCGAGC | 0.448
TGATCGAA | -0.125
CGGAGACG | 0.235
CCAGCCCC | -0.0533
CAGTCCCC | -0.362
ATTGGTTC | 0.0474
CAGAGCGG | -0.0262
AGCCAGAT | 0.0138
CCTATCCA | -0.196
CTGGCAGC | -0.168
AACATCCC | 0.232

Sequence | PBM E-score
CTATCGTA | -0.199
ATGCGGAG | 0.0793
AGCACAGA | -0.121
TATTCCCA | 0.0571
CTGAACTC | -0.175
ATTAGAAT | -0.0347
CGGAATAA | 0.384
GTAACCGA | 0.386
ACGGAACC | 0.328
GAGTACCC | 0.0867
ATTGGATA | -0.121
ACTGGGCT | -0.0497
ATATTCGA | 0.0718
CCTTGGAG | -0.196
GGAGCGGA | 0.26
CCGAAGAA | 0.402
TCAGAAGA | -0.217
CGATTTGA | -0.0548
CATCGGCA | 0.376
ACCCGGGT | 0.41
ACCATATA | -0.114
AATCGGAT | 0.424
AGATCGAT | -0.16
CACGGGTA | 0.333
ACAGCATC | -0.102

Sequence | PBM E-score
GTCCTGAA | -0.197
ATATTCGC | -0.034
AGGTTCGC | 0.0812
ACCCGGGA | 0.378
TAGTCGGA | 0.405
CCTCGGCA | 0.461
ATCGGGTA | 0.419
AAAGTGAC | -0.123
GCGATCTA | -0.0238
CCGAATCA | 0.361
CGCCCGAA | 0.293
ATTAACCC | 0.212
TTCCCGAA | 0.46
CCGAGGGA | 0.386
CGTCTCAG | -0.235
GCCGAAGC | 0.385
CGTTCTCC | -0.0997
TTACGGAA | 0.365
CTCGGGAA | 0.462
AATACCCG | 0.431
AGAGGGAT | -0.271
CTGTCGGA | 0.353
CTAATCGA | -0.105
CTGCAAAG | -0.28
ACCCGAAA | 0.435

Sequence | PBM E-score
AACAGGAA | -0.219
ATACTAAT | -0.00279
ACTCGTAA | 0.0295
CCACCCGA | 0.379
CTGAAATC | -0.0865
AATCCGCG | 0.127
AACCCGAC | 0.324
CACGGCAA | 0.199
CCACCACG | -0.109
GGTGCCCA | -0.147
TATCGGAA | 0.431
ATGAAGGG | -0.114
CTCTCGTC | -0.0633
CAGATCTG | -0.205
ACGGATAT | 0.407
AACTAACT | 0.0909
ATCTCGCC | 0.0501
GCCGACCA | 0.207
GAGGTTCA | 0.012
AACGACTA | -0.151
CTTTCCCA | -0.053
AGGAAGAA | -0.278
CTTTGAGC | -0.151
TATAGCCA | -0.113
ATATAGCC | 0.183

Sequence | PBM E-score
CAATAGGC | -0.0832
AGATCGGA | 0.438
CCAGTTGC | -0.0304
CACGAGAA | -0.167
GAGACGCA | 0.0275
CGTCTGAG | -0.171
AATCCGCA | 0.157
ATGACCCA | -0.283
CGGAAGGA | 0.397
CCGAGAAA | 0.451
AGTTTCGC | 0.0157
CAATTCTA | -0.196
AATTCGGG | 0.39
AACCCGAG | 0.406
CCCGGAAC | 0.416
AGTTTCGG | 0.412
CCCTCTAA | -0.182
GATCCGGC | 0.396
TCCGGACA | 0.322
ACACCCGC | 0.164
GTACATCA | -0.00531
AATCCGAA | 0.42
ACGGGTAA | 0.328
CCGGCCAA | 0.271
CAGGAAAA | -0.0586

Sequence | PBM E-score
TCGAGGAA | -0.13
ACCCGAAG | 0.424
ATCTCGGC | 0.442
ATGCAAAT | -0.115
CTGGTAGC | -0.224
AATACCCA | -0.00809
CGGATGGC | 0.347
AACGAGCT | -0.256
ATTCCGCA | 0.169
GGGCCCGA | 0.278
ACAGCCGA | 0.383
ATCCGAGA | 0.471
TCAGCCCA | -0.11
GAGCCGAC | 0.296
CGTGCCGA | 0.405
AACTCATA | 0.148
ATGGGTGG | -0.0789
AACCGAAA | 0.372
ATAAACCC | 0.0851
ATTCCGAC | 0.416
CATTCCGG | 0.358
CACGAACC | -0.198
AATTCGGC | 0.357
TCACCCGA | 0.407
CAGTTCGG | 0.409

Sequence | PBM E-score
CGATTATC | 0.15
GCCGAGTA | 0.374
ACTATACG | 0.00583
AATCAGGC | -0.174
ATCCGGCG | 0.368
TATCAAGA | -0.216
CCGCTTTA | 0.138
CCCGTCGA | 0.102
ACACCCGG | 0.331
CCTATCCG | 0.391
GCACCCGC | 0.285
GCGAGTGA | -0.0567
CACGGTCA | -0.197
CCTCGGGA | 0.444
AAATTGTG | -0.295
CGGAACAA | 0.444
ATGTTCCC | 0.153
AGGTTCCC | -0.0987
CCGCAGTC | 0.112
GGTGAGTA | -0.183
GCACCCGA | 0.434
GCTCAACC | -0.206
GCGAGGCA | 0.0697
CTCCGACA | 0.227
AACGGCAT | 0.232

Sequence | PBM E-score
TGTCGTAA | -0.215
ATCCTCGA | -0.25
CTATCCGC | 0.396
CACGTGTA | -0.0718
AAAAGAGC | -0.189
TCCGAACA | 0.447
CTCAAACC | -0.0373
AGTTTGAG | -0.092
TGCGAGAA | -0.132
GCCGCCGA | 0.331
ATCTTCGG | 0.423
CACTGGTA | -0.276
TCGAGCAA | -0.141
CGGATGTA | 0.443
ACCTTCGG | 0.404
ACCGGAAC | 0.419
ACAGGACA | -0.0558
AGCGACCC | 0.0831
CAACTAGA | -0.182
GCCATAAC | -0.211
CCCGTACC | 0.245
GTAGCCAA | -0.025
ATTCATTC | 0.172
CCGGATGA | 0.366
GTCCGGAA | 0.373

Sequence | PBM E-score
GAGAGACC | -0.122
CCGGAAAG | 0.366
CAGGATCG | 0.0947
GTATCGAA | -0.0419
CGCGCCAG | 0.104
CGGGCGAA | 0.158
CGGAACTA | 0.449
CCCTCGTC | 0.0826
ACGCTCGC | -0.227
AACCGAAT | 0.325
AAATCCGG | 0.332
AGATATGA | -0.0877
AACGGGTC | 0.156
GATCACCA | -0.056
ATAGCGTC | -0.209
TTCCGGAA | 0.46
ATATCGGA | 0.383
AGGGCCGA | 0.232
TGCCAAAA | -0.0796
GCCTCTCA | 0.0652
AATCGGCA | 0.32
CATTTCCA | -0.196
GAGAAATC | 0.0628
GATTGCGC | -0.00733
CCCTGTGC | -0.0934

Sequence | PBM E-score
CCATTCCG | 0.35
GATCGGCA | 0.349
AGGATACC | 0.0351
AATATCCC | 0.247
AGGCAGTC | -0.144
CCCGAAGC | 0.371
GTCGGGGA | 0.225
ACGAGAAG | -0.264
TACGGAGA | 0.0409
ATGGGATG | -0.0874
CATCGGCG | 0.165
TACTTCTA | -0.254
GCATCCGA | 0.466
ACCACATG | -0.182
AACGGATC | 0.306
AATATCCA | 0.0783
ATTGCCGA | 0.451
GATTCCGA | 0.444
CATACCGA | 0.287
GGTTTTTA | -0.0968
TCCAGTAA | -0.176
AGATGAAC | -0.0339
ACGAGAAC | -0.149
CTTCGTCA | -0.177
ACCGGAAG | 0.388

Sequence | PBM E-score
CCTTCGGC | 0.335
TGAGAACA | -0.212
GCGGCCGA | 0.217
CCTTTCAA | -0.112
CATCCTAA | -0.079
CCGGATGC | 0.396
CCGAGTAG | 0.391
GTCAGGCA | -0.118
CTTCCGAC | 0.457
ACAACGGC | 0.108
GAAGAGTC | -0.0545
CAATCCGA | 0.403
TGCCGGAA | 0.419
GATGCCAC | -0.0531
AAGGATAG | 0.00922
AACTTCCA | 0.132
ATCCCGAG | 0.439
CCAGTAAA | -0.0636
AACGGATA | 0.439
ACCGAGAC | 0.357
TCGGCAAA | 0.41
ACGGATCA | 0.325
ACGAACGG | 0.0948
ATTCCGAA | 0.464
GCCTACGC | -0.306

Sequence | PBM E-score
ACTCGGTC | 0.204
AACCGGAG | 0.23
ATCGCATG | -0.117
GGGAAAGA | -0.0458
CGGATACC | 0.41
ATCGGACC | 0.308
CATTTAGG | -0.174
GGGGTATA | 0.06
CTTTCTGA | -0.25
CATATCCC | 0.0584
CAGCATCC | 0.121
AATGGGGC | -0.232
ACTGAATG | 0.0782
GTCGGAAC | 0.454
ATGTGCCC | -0.048
GCCATTCC | 0.127
AGCCCGTC | -0.0989
CAACTCAA | -0.0984
ACGATCCC | 0.192
CTACCCGA | 0.464
AGGGGAAT | 0.0637
CCTCTGGC | 0.0427
